Assay results as given in ChEMBL document CHEMBL3433997, “St. Jude Leishmania screening dataset” (2016).

Columns and labels:
Type in all cases: functional
[1] = target: Solute carrier family 2, facilitated glucose transporter member 1 (Homo sapiens) (UniProt P11166); experiment: ST_JUDE_LEISH: Cytotoxicity at 2uM final concentration against transgenic Leishmania Mexicana promastigotes LmGLUT1 that are glucose transport deficient and complemented with the human glucose transporter GLUT1. Activity is measured by DNA content using SYBR green in vitro
Solute carrier family 2, facilitated glucose transporter member 1 (Homo sapiens), sequence (P11166 whole entry): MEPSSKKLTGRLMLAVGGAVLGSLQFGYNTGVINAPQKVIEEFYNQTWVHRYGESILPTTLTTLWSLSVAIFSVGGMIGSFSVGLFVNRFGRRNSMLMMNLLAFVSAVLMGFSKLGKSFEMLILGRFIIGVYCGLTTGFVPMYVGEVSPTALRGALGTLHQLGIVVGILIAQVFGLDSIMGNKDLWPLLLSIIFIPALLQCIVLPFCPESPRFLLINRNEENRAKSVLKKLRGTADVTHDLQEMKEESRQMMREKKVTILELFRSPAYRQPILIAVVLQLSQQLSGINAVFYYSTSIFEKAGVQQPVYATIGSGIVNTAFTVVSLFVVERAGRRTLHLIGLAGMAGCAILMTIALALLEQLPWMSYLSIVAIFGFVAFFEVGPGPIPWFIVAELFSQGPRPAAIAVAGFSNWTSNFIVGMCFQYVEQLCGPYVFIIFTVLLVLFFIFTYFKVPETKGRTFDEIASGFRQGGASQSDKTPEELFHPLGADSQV

[2] = target: Hexose transporter 1 (Plasmodium falciparum) (UniProt O97467); experiment: ST_JUDE_LEISH: Cytotoxicity at 2uM final concentration against transgenic Leishmania Mexicana promastigotes LmPfHT that are glucose transport deficient and complemented with the Plasmodium falciparum hexose transporter. Activity is measured by DNA content using SYBR green in vitro
[3] = target: Glucose transporter (Leishmania mexicana) (UniProt O61059); experiment: ST_JUDE_LEISH: Cytotoxicity at 2uM final concentration against transgenic Leishmania Mexicana promastigotes LmGT2 that are glucose transport deficient and complemented with the L. Mexicana glucose transporter 2. Activity is measured by DNA content using SYBR green in vitro

SMILES	inhibition [1] [%]	inhibition [2] [%]	inhibition [3] [%]
COc1ccccc1-c1cc(C(=O)N2CCN(S(=O)(=O)c3ccc(C)cc3)CC2)[nH]n1	6.02	3.73	-0.58
COc1cccc(C=NN=c2cc(C)[nH]c3ccccc23)c1	3.57	3.07	3.02
O=C(NC1CCN(Cc2ccccc2)CC1)c1ccc(-c2nc3cc(Cl)c(F)cc3[nH]2)s1	3.32	3.3	4.27
O=C(C=Cc1ccc(Cl)c(Cl)c1)NCCCCCN1CCCC(CCCNS(=O)(=O)c2cccc(C(F)(F)F)c2)C1 (stereo unspecified)	0.93	-0.07	2.4
O=C(Nc1cccc(C(F)(F)F)c1)c1ccc(S(=O)(=O)NCC2CCCN2CC2CCCCC2)cc1 (stereo unspecified)	1.8	3.93	-0.18
N=C(N)NC(=O)Nc1cc(F)c(Cl)c(Cl)c1	12.8	10.5	6.35
CC(=O)N(C)C1CCN(Cc2ccc(-c3cccc(-c4nc5cc(F)ccc5[nH]4)c3)cc2)C1 (stereo unspecified)	1.27	-0.26	1.68
Cc1[nH]c(C)c(-c2ccc(OCCSc3ccncc3)cc2)c(=O)c1Br	1.9	-0.1	0.05
COc1cccc(C(=O)N2CCN(Cc3cccc(NC(=O)c4cccs4)c3)CC2)c1	2.14	2.18	5.14
CCc1ccccc1N1CCN(CCCC(=O)c2ccc(NC(=O)c3ccc(Cl)cc3)cc2)CC1	3.6	3.75	4.09
CCOc1ccccc1CON1C(N)=NC(N)=NC1(C)C	4.48	3.69	7.54
CCc1ccc(C2CCN(CCCCNC(=O)c3ccc(-c4ccc(C(F)(F)F)cc4)cc3)CC2)c(OCCO)c1	7.26	7.58	6.13
Cc1cccc(C(=O)N2CCN(Cc3cccc(NC(=O)c4cccs4)c3)CC2)c1	7.96	9.38	7.07
Oc1ccc(CCCc2cc(Oc3c(I)cc(CCc4ncc[nH]4)cc3I)ccc2O)cc1	1.08	-0.28	-1.55
O=C(NC1CCN(Cc2ccc(F)cc2)CC1)c1ccc(-c2cccc(C(F)(F)F)c2)s1	9.61	9.88	1.44
COc1ccc(NC(=O)NC2CCN(c3ccnc4cc(Cl)ccc34)CC2)cc1	3.93	1.61	0.02
CCCCCCC(C)c1cc(OCCN(CC)CC)c2c(c1)OC(C)(C)C=C2c1ccncc1 (stereo unspecified)	-0.93	0.33	-1.02
CCOC(=O)CCCCOc1c(OC)cc(Cc2cnc(N)nc2N)cc1OC	6.18	6.88	6.09
Cc1cccc2nc(-c3ccc(-c4cccc(CNCC5CCCO5)c4)s3)[nH]c12 (stereo unspecified)	13	11.4	11.3
Cc1ccc2c(=NN=Cc3ccc(N(C)C)cc3)cc(C)[nH]c2c1	1.24	2.71	-5.38
Cc1cc(C(=O)N(Cc2ccc(-c3ccc(CNCCc4ccc(S(C)(=O)=O)cc4)cn3)cc2)C(C)CN(C)C)ccc1[N+](=O)[O-] (stereo unspecified)	7.26	5.46	6.55
COc1cccc(NC(=O)c2ccc(NCCCN3CC(C)CC(C)C3)c([N+](=O)[O-])c2)c1 (stereo unspecified)	6.83	2.93	3.43
COc1ccc(CNCc2cccc(-c3cccc(-c4nc5ccccc5[nH]4)c3)c2)cc1	7.86	4.28	3.04
CC(C)(C)OC(=O)N(Cc1cc(-n2nnnc2C(F)(F)F)ccc1O)[C@H]1CCCN(C(=O)OC(C)(C)C)[C@H]1c1ccccc1	-0.38	-2.92	-3.2

SMILES	inhibition [1] [%]	inhibition [2] [%]	inhibition [3] [%]
CC(C)[C@H](NC(=O)c1ccc(O)c(-c2cccc(C(F)(F)F)c2)c1)C(=O)NC1CCCc2ccccc21 (stereo partly specified)	3.9	2.89	0.81
COc1ccccc1-c1ccc(C(=O)NCC2CCCN(Cc3cccc(C(F)(F)F)c3)C2)s1 (stereo unspecified)	6.82	8.99	7.33
O=C(Nc1ccc(-c2csc(-c3nc4ccccc4[nH]3)c2)cc1)Nc1ccsc1	1.71	0.76	0.44
Ic1cc(Nc2ncnc3ccsc23)ccc1OCc1ccccc1	0.8	0.85	0.81
Cc1cccc(C)c1CNc1ccnc2ccccc12	1.11	2.91	6.9
N=C(N)NC(=O)Nc1ccc(Cl)c(Cl)c1	3.47	-2.48	-1.06
Cc1ccccc1N1CCN(c2ccc(C(=O)NC3CC3)cn2)CC1	10.9	8.46	4.25
CCn1ncc(Cl)c1CN(C)S(=O)(=O)c1ccc2ccccc2c1	5.72	6.41	6.31
O=S(=O)(NCCN1CCCC1)c1ccc(-c2cccc(CNCc3ccc(F)cc3)c2)cc1F	3.24	5.71	4.01
O=C(Nc1ccc(OC2CCN(Cc3ccc(F)cc3)CC2)c(Cl)c1)c1ccoc1	2.65	2.09	3.99
Cc1cccc(CN2CCCN(Cc3cccc(C(=O)Nc4ccc(C(C)(C)C)cc4)c3)CC2)c1	3.43	2.22	1.26
Cc1cc(N[C@@H](CC(C)C)C(=O)NCc2cccc(F)c2)nc(NCCc2ccc(F)cc2)n1	4.5	7.16	4.36
O=C(Nc1ccc(CC(=O)N2CCc3cc(Cl)c(N4CCN(C/C=C/c5ccccc5)CC4)cc32)cc1)Nc1cccc([N+](=O)[O-])c1	1.73	1.25	1.93
Cc1nc(Nc2cc(Cl)ccc2O)nc(Nc2cc(Cl)ccc2O)c1[N+](=O)[O-]	4.36	3.14	1.45
Nc1nc(N)c2c(CCc3ccc4ccccc4c3)cccc2n1	3.27	1.63	-1.66
Cn1cnc(CCNC(=O)c2ccc(-c3cccc(-c4nc5cc(F)ccc5[nH]4)c3)cc2)c1	2.97	1.64	0.52
COc1ccc2nccc(N3CCCN(CCNS(=O)(=O)c4ccc5c(c4)NC(=O)CS5)CC3)c2n1	0.19	1	-0.73
Cc1ccc(Oc2ncccc2C(=O)Nc2cccc3cccnc23)c(C)c1	-2.47	-0.84	-1.45
Cc1cccnc1Nc1nc(-c2ccccn2)cs1	93.5	73.2	90.1
COc1cccc(C2(c3cccc(OC)c3)N=C(N)N(CCCc3ccccc3)C2=O)c1	-0.49	-0.23	-2.44
CCOc1cc(Cl)c(C(C)NC(=O)c2ccccc2)cc1OCC (stereo unspecified)	1.69	3.65	3.01
FC(F)(F)c1cc(CNCCCNc2nc3ccncc3[nH]2)ccc1Cl	1.9	1.51	0.35
CO/C(=C\C=C\c1cc2cc(Cl)c(Cl)cc2[nH]1)C(=O)NCCCN1CCN(C2CCCCC2)CC1	8.66	5.7	2.31
COc1cccc(O)c1CN1CCC2(CCCN(Cc3ccc(F)cc3)C2)C1 (stereo unspecified)	1.04	2.73	-0.21

SMILES	inhibition [1] [%]	inhibition [2] [%]	inhibition [3] [%]
CCN(CCNC(=O)C1CCN(c2cc(-c3cccc(C)c3)ncn2)CC1)Cc1ccccc1	4.41	3.37	4.06
CS(=O)(=O)N1CC2(CCN(CCC(NC(=O)/C=C/c3ccccc3)c3ccc(Cl)c(Cl)c3)CC2)c2ccccc21 (stereo unspecified)	2.11	0.3	1.25
CN(C(=O)Nc1ccc(C(F)(F)F)cc1)C1CCN(CCCCCNC(=O)/C=C/c2ccc(Cl)c(Cl)c2)CC1	4.18	2.6	0.47
COc1cccc(Nc2nccc(NCC(O)c3cccc(C(F)(F)F)c3)n2)c1 (stereo unspecified)	4.86	5.48	1.78
Cc1ccc2nc3c(cc(C(=O)NCc4ccccc4)c(=N)n3CCCn3ccnc3)c(=O)n2c1	10.5	12.5	12.2
Cc1noc(C)c1-c1ccc(C(=C2CCCCCCC2)c2ccc(O)cc2)cc1	-4.06	-2.9	5.39
O=C(NCc1ccc(Cl)c(Cl)c1)c1cccc(C2CCCN(Cc3ccc4[nH]cnc4c3)C2)c1 (stereo unspecified)	0.36	2.01	-0.63
Cn1cnc2c(SCc3ccc(OCc4ccccc4)cc3)ncnc21	2.71	4.19	6.37
CCOC(=O)C(NC(=O)c1ccc([N+](=O)[O-])o1)C(C)C (stereo unspecified)	-1.7	-1.51	-2.33
Oc1ccc(CCNc2nc(NCc3ccccc3Oc3ccc(C(F)(F)F)cc3)nc(N3CCNCC3)n2)cc1	-0.98	-1.74	-2.4
COC(=O)C(Cc1ccccc1)NC(=O)NC1CCN(c2ccnc(Nc3ccc(F)cc3)n2)C1 (stereo unspecified)	1.44	0.86	3.07
Cn1cnc(CCNC(=O)c2cccc(-c3csc(-c4nc5ccccc5[nH]4)c3)c2)c1	-1.62	-0.39	-0.89
O=C(Nc1cccc(C(F)(F)F)c1)Nc1cc(F)c(F)cc1Cl	1.86	1.72	2.36
CCN(CCNS(C)(=O)=O)c1ccc(N)c(C)c1	1.65	1.06	1.72
CCc1ccc(CN2CCC(CNC(=O)c3cc(-c4ccccc4F)cs3)C2)cc1 (stereo unspecified)	1.55	-3.47	1.83
O=C(/C=C/c1ccc(C(F)(F)F)cc1)NCCCCCN1CCN(C(=O)Nc2ccc(Cl)cc2)CC1	2.27	3.09	1.84
CC(C)(CNCc1ccc(F)c(F)c1)c1nc(-c2ccnc(N)n2)c(-c2ccc(Cl)c(O)c2)[nH]1	3.92	1.07	2.56
COc1cc2c(cc1OC)CN(CCc1ccc(NC(=O)c3cc4cc(Cl)ccc4[nH]3)cc1)CC2	8.2	0.43	1.46
Cc1cccc2nc(-c3cccc(-c4ccc(NC(=O)c5cccc(C(N)=O)c5)cc4)c3)[nH]c12	1.01	1.42	1.38
Cc1ccc(NC(=O)c2nc(N3CCN(c4ccncc4)CC3)ccc2Cl)cc1F	13.1	7.01	5.57
N#Cc1ccc(-c2ccc(C(=O)Nc3ccc4c(c3)CCN(C3CCC3)CC4)nc2)cn1	7.75	7.17	5.21
CS(=O)(=O)c1ccc2[nH]c(-c3cc(-c4ccc(OCCN5CCOCC5)cc4)cnc3N)nc2c1	6.63	6.02	4.16
CC1CCCN(c2ccc(NC(=O)c3cccs3)cc2[N+](=O)[O-])C1 (stereo unspecified)	1.22	1.19	-1.43
O=C(Nc1ccc(Oc2cccnc2)cc1)C1CCN(Cc2cc(Cl)ccc2O)CC1	2.3	4.55	1.47
